Assay outcomes: PubChem BioAssay, The Scripps Research Institute Molecular Screening Center
FBW7 act: activators of human E3 ligase FBW7. AID 1259310. normalized activity (activation), % at 26.1 µM. 650,000 tested, 0.13% active. AlphaScreen FBW7–phospho-cyclin E peptide binding, activator screen. Q969H0; in the data active = normalized activity above about 1.9%;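 note: purified mutant Fbw7 with reduced substrate affinity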
TEAD-YAP inh: TEAD-YAP interaction inhibition; inhibition, % at 9.12 µM; AID 1259422; 640,000 tested, 1.4% active; HEK-TIYL cells, TEAD-Gal4/YAP UAS-luciferase luminescence; in the data active = inhibition above about 32%
MITF inh: human MITF inhibition, primary screen; AID 1259374; O75030; AlphaScreen MITF homodimerization, bead proximity signal; 650,000 tested, 0.91% active; inhibition, % at 2.6 µM; in the data active = inhibition above about 50%
Target sequence (O75030 whole entry, looked up): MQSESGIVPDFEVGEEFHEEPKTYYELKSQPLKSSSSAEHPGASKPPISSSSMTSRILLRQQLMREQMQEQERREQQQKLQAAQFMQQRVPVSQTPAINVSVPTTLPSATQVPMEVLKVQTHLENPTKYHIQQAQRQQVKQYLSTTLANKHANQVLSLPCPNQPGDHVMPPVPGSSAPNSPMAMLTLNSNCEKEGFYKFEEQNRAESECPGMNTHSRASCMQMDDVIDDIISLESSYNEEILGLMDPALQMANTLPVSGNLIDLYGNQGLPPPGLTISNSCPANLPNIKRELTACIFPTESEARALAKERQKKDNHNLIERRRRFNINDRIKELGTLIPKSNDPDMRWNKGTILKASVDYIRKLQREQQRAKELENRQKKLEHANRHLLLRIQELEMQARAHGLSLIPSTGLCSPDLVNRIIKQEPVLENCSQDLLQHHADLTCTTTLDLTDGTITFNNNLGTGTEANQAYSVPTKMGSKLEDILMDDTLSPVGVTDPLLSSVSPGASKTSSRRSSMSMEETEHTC
GPR151 ag: human GPR151 activation. 650,000 tested, 1% active. activation, % at 11.2 µM. PathHunter beta-arrestin GPR151 cells, luminescence. Q8TDV0; in the data active = activation above about 4.9%
GPR151 confirm: human GPR151 activation, confirmation screen | activation, % at 11.2 µM | 6,700 tested, under 10 active | shares compounds with GPR151 ag | GPR151 PathHunter beta-arrestin cells, luminescence, 90 min; % of EA-reagent control over plate median;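 active = mean percent activation across replicates above the confirmation screen cutoff of 4.91%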
GPR119 counter: GPR119 activation, counter-screen for GPR151 activators; shares compounds with GPR151 ag; GPR119 PathHunter beta-arrestin cells, luminescence, 90 min; 0 = compound-well median, 100 = enzyme-acceptor control; activation, % at 11.2 µM; 6,700 tested, 0.3% active; AID 1508611;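 active = mean percent activation in the counterscreen above 29.09%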;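 note: counterscreen on off-target GPR119 to flag nonselective hits from the GPR151 activator screen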
Hits are given with their value. Shown are actives, neighbours in structure and some others; about 3.5% of the full set was active somewhere.

CSc1ccc(CN(CCO)Cc2ccccc2)cc1 was read as FBW7 act inactive, TEAD-YAP inh inactive, MITF inh inactive and GPR151 ag inactive.
Screening Nc1nc2n(n1)C(c1c(Cl)cccc1Cl)CC(c1ccccc1)N2 (stereo not drawn) returned FBW7 act inactive, TEAD-YAP inh inactive, MITF inh inactive and GPR151 ag inactive.
O=S(=O)(CCOc1ccccc1)N1CCN(c2ncccn2)CC1 was read as FBW7 act inactive, TEAD-YAP inh inactive, MITF inh inactive, GPR151 ag 6.2, GPR151 confirm inactive and GPR119 counter inactive.
For O=C(NCC1CCCN1S(=O)(=O)c1ccccc1)C(=O)NC1CCCCC1 (stereo not drawn) the results were FBW7 act inactive, TEAD-YAP inh inactive, MITF inh inactive, GPR151 ag 21.5, GPR151 confirm inactive and GPR119 counter inactive.
Screening O=C1NC(=S)N/C1=C/c1ccc(-c2ccc(Cl)c([N+](=O)[O-])c2)o1 returned FBW7 act inactive, TEAD-YAP inh inactive, MITF inh inactive and GPR151 ag inactive.
For O=S(=O)(c1cccs1)N(Cc1ccco1)C1CCN(CCc2cccs2)CC1 the results were FBW7 act inactive, TEAD-YAP inh inactive, MITF inh inactive, GPR151 ag 7.5, GPR151 confirm inactive and GPR119 counter inactive.
Cc1cc(C(C#N)c2ccc(Cl)cc2Cl)n2ncnc2n1 (stereo not drawn) was read as FBW7 act inactive, TEAD-YAP inh inactive, MITF inh inactive and GPR151 ag inactive.
`CCOC(=O)c1ccccc1NC(=O)CN(c1ccc(F)c(Cl)c1)S(C)(=O)=O` gave FBW7 act inactive, TEAD-YAP inh inactive, MITF inh inactive, GPR151 ag 5.2, GPR151 confirm inactive and GPR119 counter inactive.
For O=[N+]([O-])c1ccc(Cl)cc1NCCOCC(F)(F)F the results were FBW7 act inactive, TEAD-YAP inh inactive, MITF inh inactive, GPR151 ag 5.2, GPR151 confirm inactive and GPR119 counter inactive.
`O=C(Nc1nc(-c2ccccc2)cs1)c1ccccc1[N+](=O)[O-]` gave FBW7 act inactive, TEAD-YAP inh inactive, MITF inh inactive and GPR151 ag inactive.
Screening CC(=O)Nc1ccc2nc(NC(=O)c3ccc(Cl)s3)sc2c1 returned FBW7 act inactive, TEAD-YAP inh inactive, MITF inh inactive and GPR151 ag inactive.
For CCCN1C(=O)C(O)(CC(=O)c2ccccc2O)c2ccccc21 (stereo not drawn) the results were FBW7 act inactive, TEAD-YAP inh inactive, MITF inh inactive, GPR151 ag 11, GPR151 confirm inactive and GPR119 counter inactive.
COc1ccc2sc3ccccc3c(=O)c2c1 was read as FBW7 act inactive, TEAD-YAP inh inactive, MITF inh inactive and GPR151 ag inactive.
O=C(c1ncoc1-c1cccs1)N1CCN(c2ccccc2F)CC1 was read as FBW7 act inactive, TEAD-YAP inh inactive, MITF inh inactive, GPR151 ag 5.1, GPR151 confirm inactive and GPR119 counter inactive.
Screening FC(F)(F)c1ccccc1CN1CCC(N2CCCCC2)CC1 returned FBW7 act inactive, TEAD-YAP inh inactive, MITF inh inactive and GPR151 ag inactive.
Screening CCCNC(=O)c1cnc(-c2ccc(C(=O)N3CCN(C)CC3)cc2)s1 returned FBW7 act inactive, TEAD-YAP inh inactive, MITF inh inactive and GPR151 ag inactive.
For CC(C)CC(Nc1ccc(S(=O)(=O)N2CCCCCC2)cc1[N+](=O)[O-])C(=O)O (stereo not drawn) the results were FBW7 act inactive, TEAD-YAP inh inactive, MITF inh inactive and GPR151 ag inactive.
Screening CC[n+]1c(-c2ccc(C)cc2)csc1Nc1c(C)cc(C)cc1C returned FBW7 act inactive, TEAD-YAP inh inactive, MITF inh inactive and GPR151 ag inactive.
`O=C(NC(c1ccccc1Cl)c1ccc2cccnc2c1O)c1ccccc1` (stereo not drawn) gave FBW7 act inactive, TEAD-YAP inh 72, MITF inh inactive, GPR151 ag 7.5, GPR151 confirm inactive and GPR119 counter inactive.
Screening Cc1cc(C)c2[nH]c(=O)c(CN(CCCO)Cc3nnnn3CCc3ccccc3)cc2c1 returned FBW7 act inactive, TEAD-YAP inh inactive, MITF inh inactive, GPR151 ag 6.0, GPR151 confirm inactive and GPR119 counter inactive.
COc1ccc(C(=O)Oc2ccc(C#N)cc2)cc1 was read as FBW7 act inactive, TEAD-YAP inh inactive, MITF inh inactive, GPR151 ag 6.7, GPR151 confirm inactive and GPR119 counter inactive.
COc1ccc(-c2nc(C(=O)Nc3ccccc3)cs2)cn1 was read as FBW7 act inactive, TEAD-YAP inh inactive, MITF inh inactive and GPR151 ag inactive.
For C=CCN(CC=C)CCOc1ccc(C)cc1OC the results were FBW7 act inactive, TEAD-YAP inh inactive, MITF inh inactive and GPR151 ag inactive.
Screening Nc1ncnc(Nc2ccc(S(=O)(=O)Nc3ncccn3)cc2)c1[N+](=O)[O-] returned FBW7 act inactive, TEAD-YAP inh inactive, MITF inh inactive, GPR151 ag 4.9, GPR151 confirm inactive and GPR119 counter inactive.
Cc1ccc(NC(=O)COc2ccc(N3CC(C(N)=O)CC3=O)cc2)cc1 (stereo not drawn) was read as FBW7 act inactive, TEAD-YAP inh inactive, MITF inh inactive, GPR151 ag 6.4, GPR151 confirm inactive and GPR119 counter inactive.
For CC(=O)Nc1nnc(CCCn2c(=O)oc3ccccc32)s1 the results were FBW7 act inactive, TEAD-YAP inh inactive, MITF inh inactive and GPR151 ag inactive.
Cc1nc2ccccc2n1CCNS(=O)(=O)c1ccc(F)cc1 was read as FBW7 act inactive, TEAD-YAP inh inactive, MITF inh inactive, GPR151 ag 6.4, GPR151 confirm inactive and GPR119 counter inactive.
`Cc1ccccc1/C=N/NC(=O)c1ccccc1C` gave FBW7 act inactive, TEAD-YAP inh inactive, MITF inh inactive and GPR151 ag inactive.
Screening CC(C)(C)n1nc2c(c1NC(=O)c1c(F)cccc1F)CSC2 returned FBW7 act inactive, TEAD-YAP inh inactive, MITF inh inactive, GPR151 ag 7.6, GPR151 confirm inactive and GPR119 counter inactive.
Screening CC(=O)c1cccc(NC(=O)C2CCCN(S(=O)(=O)c3c(C)[nH]c(=O)[nH]c3=O)C2)c1 (stereo not drawn) returned FBW7 act inactive, TEAD-YAP inh inactive, MITF inh inactive and GPR151 ag inactive.
Cc1cnc(-c2ccc(C(N)=O)cc2)nc1NCCc1ccc(O)cc1 was read as FBW7 act inactive, TEAD-YAP inh inactive, MITF inh inactive and GPR151 ag inactive.
`CC(C)N(CCNc1nc(Nc2ccncc2)nc2c1ncn2-c1ccsc1)C(C)C` gave FBW7 act inactive, TEAD-YAP inh inactive, MITF inh inactive and GPR151 ag inactive.
